Sampled rows, rich in hits. Any-hit rate of the full collection: about 19%.
DT40 TDP1 no CPT – qHTS for Inhibitors of human tyrosyl-DNA phosphodiesterase 1 (TDP1): qHTS in cells in absence of CPT. 420,000 tested, 15% active. Potency, µM (top dose mostly 46.2 µM), for the others: at the highest dose activity change, negative = growth inhibition, most hits filed as inhibitors. DT40 Tdp1-/- hTDP1 cells, no CPT, ATP luminescence, 48 h. AID 686978, 2013; further: potency means the concentration at half of the fitted maximal effect; nearly all actives have a fitted effect of over 55% in size
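Readout: luminescence from CellTiter-Glo after 30 min in the dark at RT. Cells: DT40 Tdp1-/- with stable hTDP1, 400/well. Exposure: compounds alone, ≥48 hr, 37 °C.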
IL1B secr inh – qHTS for Inhibitors of Inflammasome Signaling: IL-1-beta AlphaLISA Primary Screen; THP-1 LPS/ATP IL-1B secretion, AlphaLISA, 16 h; hits give low values; activity change, % at 57.5 µM; 360,000 tested, 4.7% active; in the data active means activity change below about -50%; inconclusive means mostly about -30% to -49%
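Secreted IL-1B measured by AlphaLISA bead assay after 16 h compound exposure of THP-1 cells; compounds (final up to 57.5 uM) added 1 h before LPS (250 ng/mL) and ATP (1.25 mM) stimulation; lower signal means less secretion.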
TDP1 cell CPT – qHTS for Inhibitors of human tyrosyl-DNA phosphodiesterase 1 (TDP1): qHTS in cells in presence of CPT | AID 686979, 2013 | chicken DT40 Tdp1-/-;hTDP1 cells + 20 nM CPT, ATP luminescence, 48 h | 420,000 tested, 12% active | Potency, µM (series often up to 46.2 µM), for inactives: at the highest dose activity change, negative = growth inhibition, hits mostly inhibitors; further: potency means the concentration at half of the fitted maximal effect; nearly all actives have a fitted effect of over 55% in size
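Chicken DT40 Tdp1-/- cells complemented with human TDP1, 400 cells/well, exposed to compounds plus 20 nM camptothecin for at least 48 h at 37 C; viability read as ATP content by CellTiter-Glo luminescence.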
HT1080-NT tox – qHTS for induction of synthetic lethality in tumor cells producing 2HG: qHTS for the HT-1080-NT fibrosarcoma cell line. HT-1080-NT fibrosarcoma viability, CellTiter-Glo ATP luminescence, 48 h. Potency, µM (titrated, usually from 46.1 µM), inactives show at the top dose activity, negative = less viability, usual class: cytotoxic. 360,000 tested, 1.6% active. AID 686970, 2013;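 further: NT is the 2HG producing partner of a matched IDH1 knockdown line; potency means the concentration at half of the fitted maximal effect; 0% = DMSO-treated cells and -100% = media-only wells without cells; nearly all actives have a fitted effect of over 55% in size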
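HT-1080-NT; 750 cells/well; 5% FBS RPMI; 48 h compound, 37 degrees C; CellTiter-Glo luminescence; curve fitting and curve-class assignment.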
uPA generation – qHTS for Inhibitors of Cell Surface uPA Generation; cell surface uPA generation assay, qHTS; Potency, µM (doses to about 38.3 µM), without a hit: at the highest dose activity change, negative = inhibition, actives largely listed as inhibitors; 330,000 tested, 0.31% active; active means well fitted inhibition curve with a large enough effect; inconclusive means small, poorly fitted or top-dose-only effect; inactive means no such curve, though single readings can be large or run the other way; tested in mouse RAW 264.7 cells; further: potency means the concentration at half of the fitted maximal effect; nearly all actives have a fitted effect of over 55% in size
HT1080 IDH1KD tx – qHTS for induction of synthetic lethality in tumor cells producing 2HG: qHTS for the HT-1080-IDH1KD cell line; HT-1080 IDH1 knockdown viability, ATP luminescence, 48 h; AID 686971, 2013; Potency, µM (series often up to 46.1 µM), for the others: at the highest dose activity, negative = toxicity, usual class: cytotoxic; 360,000 tested, 2% active;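 further: potency means the concentration at half of the fitted maximal effect; 0% = DMSO wells and -100% = cell-free medium wells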
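Assay cells: HT-1080 with IDH1 knockdown, 750 per well, RPMI/5% FBS. Exposure: 48 h at 37 °C following 2 h pre-incubation. Read: CellTiter-Glo luminescence; fitted concentration-response, curve class assigned.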
Numbers without * were called inactive; ? = inconclusive; nt = no result shown. Unless noted, the call rests on the fitted dose curve; in most records, active means well fitted curve in the direction sought with a large enough effect; inconclusive means small, poorly fitted or top-dose-only effect, or another doubt; inactive means no such curve, though single readings can be large; an effect the other way counts as inactive or inconclusive. Unless noted, on the % scale 0 is the no-effect control and ±100 the full control effect.

SMILES	DT40 TDP1 no CPT	IL1B secr inh	TDP1 cell CPT	HT1080-NT tox	uPA generation	HT1080 IDH1KD tx
CCOC(=O)C1(Cc2ccccc2)CCN(Cc2ccc3c(c2)OCCO3)CC1	-17%	18	0%	11%	0%	2%
CN(C(=O)c1ccc(-c2ccccc2)cc1)C1CCCCC1	?	?	?	-16%	4%	?
O=C(N/N=C/c1ccc([N+](=O)[O-])o1)c1cn(-c2ccccc2)nc1-c1ccccc1	6.5µM*	25	?	-13%	6%	-4%
COC(=O)c1ccccc1OCC(=O)NC1CCCCC1	-14%	0	-10%	11%	-1%	3%
C[C@H]1CN=C(N(C)C)N1CC1CCCC1	-19%	25	-7%	-1%	4%	-3%
O=C(OCc1nnc(-c2ccc(Cl)cc2)o1)c1ccc(O)cc1	-15%	35	7%	21%	3%	-18%
COCCCNC(=O)NC(=O)c1ccccc1	-27%	-6	-5%	12%	-1%	14%
O=C(CSc1c2c(nc3cc(Cl)ccc13)CCCC2)NCc1ccccc1Cl	15µM*	nt	18µM*	nt	nt	nt
O=S1(=O)C[C@H](N2CCOCC2)[C@@H](COCc2ccccc2)N1	-23%	-9	-16%	20%	nt	9%
O=C1OC(Cc2ccccc2)(c2ccccc2)c2ccccc21 (stereo not drawn)	?	-4	-26%	-6%	nt	2%
Cc1cccc(C(=O)NCC(=O)NNC(=O)c2ccccc2O)c1	-16%	5	-3%	-10%	2%	-10%
Cc1ccc2c(C)nc(N/C(N)=N/S(=O)(=O)c3ccccc3)nc2c1	-21%	-12	-21%	19%	0%	1%
CCCn1c(NC(=O)CN2C(=O)NC3(CCCCC3)C2=O)nc2ccccc21	23µM*	5	?	?	-10%	-28%
O=C(c1ccc(Oc2ccc(C(F)(F)F)cn2)cc1)N1CCN(c2ccccc2)CC1	29µM*	-10	-9%	-14%	nt	-26%
O=C(NCc1ccccn1)c1nn(-c2ccccc2Cl)nc1CO	-1%	nt	-10%	nt	nt	nt
CCN(CC)CCN(C)Cc1nc(C(c2ccccc2)c2ccccc2)no1	-1%	-64*	-3%	-1%	-8%	-4%
Cn1c(NCCc2ccncc2)nc2cc(-c3ccsc3)sc2c1=O	13µM*	0	21µM*	?	nt	-28%
COc1ccc(CNc2ncncc2-c2ccc(C(=O)N(C)C)cc2)c(OC)c1	-16%	nt	-23%	nt	nt	nt
N#C/C(=C\C=C\c1ccccc1)c1nc(-c2ccc3c(c2)OCO3)cs1	-21%	11	-10%	-2%	-1%	-18%
COc1ccc(N2CCN(C(=O)Oc3ccc([N+](=O)[O-])cc3)CC2)cc1	26µM*	-18	?	2%	nt	-10%
COc1ccccc1-c1nnc(NC(=O)CSc2nncn2C)s1	5%	0	4%	-1%	-12%	-17%
COc1ccccc1/C=C/CN1CCN(Cc2ccc(F)cc2)C(CCO)C1 (stereo not drawn)	18µM*	?	?	-8%	-3%	-1%
CC1CN(c2nc3c(c(=O)n(Cc4ccc(Cl)cc4)c(=O)n3C)n2C)CC(C)O1 (stereo not drawn)	26µM*	0	?	-5%	2%	-17%
C=CCOC(=O)C1=C(C)NC(SCC(=O)OCC)=C(C#N)C1c1ccc(O)c(OC)c1 (stereo not drawn)	-7%	17	?	3%	-13%	3%
Cc1cccc(Cn2c(=O)c3c(nc4n3CCN4Cc3ccco3)n(C)c2=O)c1	21µM*	-25	21µM*	-1%	5%	-15%
SMILES	DT40 TDP1 no CPT	IL1B secr inh	TDP1 cell CPT	HT1080-NT tox	uPA generation	HT1080 IDH1KD tx
Cc1ccc(S(=O)(=O)N(C)C)cc1NC(=O)COC(=O)CNC(=O)c1cccs1	-1%	-14	-7%	-3%	4%	1%
O=C1C2C3c4ccccc4C(c4ccccc43)C2C(=O)N1Cc1ccccn1 (stereo not drawn)	23µM*	19	23µM*	3%	-1%	2%
C#CCOCCOCCOCCNc1nc(N2CCN(C(=O)[C@H]([C@@H](C)CC)n3cc([C@@H](N)CC(C)C)nn3)CC2)nc(N2CCN(C(=O)[C@H]([C@@H](C)CC)n3cc([C@@H](N)CC(C)C)nn3)CC2)n1	?	-15	15µM*	1%	-5%	3%
CCCCn1nc(C(=O)N2CCN(S(=O)(=O)c3ccccc3)CC2)c2ccccc2c1=O	15µM*	1	?	-3%	-4%	1%
CCOc1ccc2nc(NC(=O)c3ccco3)sc2c1	?	-22	?	21µM*	-12%	18µM*
O=S(OCCN1CCOCC1)C(c1ccccc1)c1ccccc1 (stereo not drawn)	?	-11	?	-3%	-3%	-7%
CCN1C(=O)[C@H]2[C@@H](c3ccc(C)cc3)N[C@]3(CCCN(Cc4ccccc4)C3=O)[C@H]2C1=O	?	-1	-16%	0%	nt	12%
O=C(Oc1ccccc1)N1CCC2(CC1)CCN(c1ccccn1)CC2	?	nt	16µM*	nt	nt	nt
O=C(Nc1ccccn1)c1cccs1	26µM*	6	18µM*	11%	-5%	-10%
NC(=S)N/N=C/c1ccc(C(F)(F)F)cc1	16µM*	0	21µM*	?	-9%	21µM*
CC1CCCN(C(=O)Cn2ncc3c([nH]c4ccccc43)c2=O)C1 (stereo not drawn)	-19%	nt	-2%	nt	nt	nt
CC(C)(CC(=O)O)CC(=O)N1CCCN(c2nc3ccc(Cl)cc3s2)CC1	-13%	-3	-22%	-9%	-12%	-28%
O=C(COC(=O)COc1ccc(Br)cc1)NC1CCS(=O)(=O)C1 (stereo not drawn)	1%	10	2%	0%	nt	20%
CCc1ccc(C2C(C(=O)Nc3ccc(Cl)cc3)=C(C)Nc3ncnn32)cc1 (stereo not drawn)	-18%	nt	?	nt	nt	nt
Cc1ccc(C(=O)COC(=O)c2cc(-c3ccccc3)nc3ccccc23)cc1C	20%	nt	25%	nt	nt	nt
O=C1/C(=C/c2ccccc2F)SC(=S)N1CCC(=O)N1CCCCC1CCO (stereo not drawn)	15µM*	-99*	?	-19%	-11%	?
